About 7,900 targets were measured; listed, in parts, are those with a hit and a random draw of the rest. About 0.6% of all pairs of compound and target were hits.
What was measured:
Assay in all cases: log2 fold change, soluble protein after heating vs DMSO (PISA); higher = thermal stabilisation; K562 cells, 10 uM, 30 min; active = over 0.2 and 3.5 SD of the protein, either way, in both replicates (recomputed)
[1] = compound: C1=CC=C(C=C1)[C@H](COC2=CC3=C(C=C2)NC(=O)N3)NC(=O)C4=CC=CN(C4=O)CC5=CC(=C(C=C5)F)F
In short: (§1)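 K562 cells at 2×10^6 cells/mL were treated for 30 min with 10 μM compound, and aliquots were heated for 3 min over 48°C-58°C before pooling. Extraction used PBS with 0.5% NP-40 at 4°C, and soluble protein was the supernatant after 21,000xg for 90 min, measured by TMTpro 16plex LC-MS/MS with channel sums equalised. Thermal stability values, relative to control samples and from duplicates, are log2 fold changes.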

[2] = compound: CC1=C(SC2=C1C(=N[C@H](C3=NN=C(N32)C)CC(=O)N)C4=CC=C(C=C4)Cl)C
In short: as §1

[3] = compound: CC1=C2C(=CC=C1)N=C(N(C2=O)C3=CC=CC=C3C)CN4C=NC5=C(N=CN=C54)N
In short: as §1

[4] = compound: Cc1sc2c(c1C)C(c1ccc(Cl)cc1)=N[C@@H](CC(=O)OC(C)(C)C)c1nnc(C)n1-2
In short: as §1

[5] = compound: c1ccc([C@@H]2C[C@H]2NC2CCNCC2)cc1
In short: as §1

Measured: log2 fold change

DNAJB1 (UniProt P25685)
Sequence of UniProt P25685 (P25685 whole entry, looked up): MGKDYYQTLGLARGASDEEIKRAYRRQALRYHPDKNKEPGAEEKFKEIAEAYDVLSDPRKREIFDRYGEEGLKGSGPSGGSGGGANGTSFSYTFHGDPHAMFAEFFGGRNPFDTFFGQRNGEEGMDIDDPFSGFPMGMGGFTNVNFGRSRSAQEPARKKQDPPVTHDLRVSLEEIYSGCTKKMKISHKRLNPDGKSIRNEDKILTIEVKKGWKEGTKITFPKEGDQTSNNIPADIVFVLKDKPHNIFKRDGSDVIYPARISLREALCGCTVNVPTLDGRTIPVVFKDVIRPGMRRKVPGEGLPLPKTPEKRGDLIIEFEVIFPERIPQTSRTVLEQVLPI
inactive: [1] -0.019 | [2] 0.015 | [3] 0.066 | [4] -0.003 | [5] -0.026

DCUN1D1 (UniProt Q96GG9)
Sequence of UniProt Q96GG9 (Q96GG9 whole entry, looked up): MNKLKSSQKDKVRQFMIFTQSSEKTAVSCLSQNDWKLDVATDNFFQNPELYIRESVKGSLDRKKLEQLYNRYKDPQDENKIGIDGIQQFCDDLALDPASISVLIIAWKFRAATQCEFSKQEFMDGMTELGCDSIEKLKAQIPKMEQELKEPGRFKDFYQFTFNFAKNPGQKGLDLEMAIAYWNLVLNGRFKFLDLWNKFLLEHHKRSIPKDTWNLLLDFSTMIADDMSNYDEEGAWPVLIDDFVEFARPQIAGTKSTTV
inactive: [1] -0.011 | [2] 0.064 | [3] 0.073 | [4] -0.033 | [5] 0.003

DMXL1 (UniProt Q9Y485)
inactive: [1] -0.017 | [2] 0.003 | [3] 0.071 | [4] -0.016 | [5] -0.05

EHD2 (UniProt Q9NZN4)
Sequence of UniProt Q9NZN4 (Q9NZN4 whole entry, looked up): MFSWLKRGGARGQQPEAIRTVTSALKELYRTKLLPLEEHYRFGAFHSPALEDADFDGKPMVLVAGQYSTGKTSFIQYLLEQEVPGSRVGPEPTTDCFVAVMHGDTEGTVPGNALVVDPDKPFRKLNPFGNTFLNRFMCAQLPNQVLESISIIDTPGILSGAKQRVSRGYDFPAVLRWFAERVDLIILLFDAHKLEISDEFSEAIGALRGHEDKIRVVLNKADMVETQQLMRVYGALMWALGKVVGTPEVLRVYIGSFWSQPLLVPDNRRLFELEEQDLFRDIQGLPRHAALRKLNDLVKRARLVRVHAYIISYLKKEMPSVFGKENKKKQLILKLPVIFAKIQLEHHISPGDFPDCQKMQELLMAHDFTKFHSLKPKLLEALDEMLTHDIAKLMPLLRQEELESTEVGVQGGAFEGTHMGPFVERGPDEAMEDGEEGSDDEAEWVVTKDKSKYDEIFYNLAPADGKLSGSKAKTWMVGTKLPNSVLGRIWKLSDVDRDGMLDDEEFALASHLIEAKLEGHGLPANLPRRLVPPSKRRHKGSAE
inactive: [1] -0.018 | [2] 0.049 | [3] 0.022 | [4] -0.019 | [5] -0.049

DHX16 (UniProt O60231)
Sequence of UniProt O60231 (O60231 whole entry, looked up): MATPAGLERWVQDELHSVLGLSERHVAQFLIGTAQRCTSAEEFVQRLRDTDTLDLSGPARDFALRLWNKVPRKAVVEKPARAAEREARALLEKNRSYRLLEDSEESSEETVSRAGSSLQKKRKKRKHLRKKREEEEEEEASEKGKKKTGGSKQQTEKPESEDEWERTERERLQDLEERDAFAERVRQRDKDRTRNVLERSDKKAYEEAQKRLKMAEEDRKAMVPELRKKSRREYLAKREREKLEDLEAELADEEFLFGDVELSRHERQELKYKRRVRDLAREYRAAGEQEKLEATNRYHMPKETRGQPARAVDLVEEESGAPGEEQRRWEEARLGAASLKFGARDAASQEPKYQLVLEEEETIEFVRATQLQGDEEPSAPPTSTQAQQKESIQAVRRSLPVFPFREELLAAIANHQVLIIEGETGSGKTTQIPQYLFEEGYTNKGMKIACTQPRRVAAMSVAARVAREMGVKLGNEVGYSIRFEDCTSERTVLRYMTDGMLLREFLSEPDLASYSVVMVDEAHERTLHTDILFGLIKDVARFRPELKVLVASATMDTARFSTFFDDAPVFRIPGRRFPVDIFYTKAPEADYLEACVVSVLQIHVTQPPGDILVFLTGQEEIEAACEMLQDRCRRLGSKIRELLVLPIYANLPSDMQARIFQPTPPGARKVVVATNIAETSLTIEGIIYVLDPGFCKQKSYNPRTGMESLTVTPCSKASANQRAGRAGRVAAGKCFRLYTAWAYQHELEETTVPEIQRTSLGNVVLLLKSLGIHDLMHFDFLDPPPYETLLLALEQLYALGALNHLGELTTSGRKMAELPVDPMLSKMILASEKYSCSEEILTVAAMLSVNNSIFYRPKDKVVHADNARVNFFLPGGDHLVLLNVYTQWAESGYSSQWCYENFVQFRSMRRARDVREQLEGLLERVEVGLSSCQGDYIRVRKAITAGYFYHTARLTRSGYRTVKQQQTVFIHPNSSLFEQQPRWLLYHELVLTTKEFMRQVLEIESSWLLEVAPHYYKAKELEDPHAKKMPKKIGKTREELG
inactive: [1] -0.024 | [2] 0.007 | [3] 0.059 | [4] -0.003 | [5] 0.017

DAG1 (UniProt Q14118)
inactive: [1] -0.068 | [2] 0.074 | [3] 0.072 | [4] 0.016 | [5] 0.049

DFFB (UniProt O76075)
Sequence of UniProt O76075 (O76075 whole entry, looked up): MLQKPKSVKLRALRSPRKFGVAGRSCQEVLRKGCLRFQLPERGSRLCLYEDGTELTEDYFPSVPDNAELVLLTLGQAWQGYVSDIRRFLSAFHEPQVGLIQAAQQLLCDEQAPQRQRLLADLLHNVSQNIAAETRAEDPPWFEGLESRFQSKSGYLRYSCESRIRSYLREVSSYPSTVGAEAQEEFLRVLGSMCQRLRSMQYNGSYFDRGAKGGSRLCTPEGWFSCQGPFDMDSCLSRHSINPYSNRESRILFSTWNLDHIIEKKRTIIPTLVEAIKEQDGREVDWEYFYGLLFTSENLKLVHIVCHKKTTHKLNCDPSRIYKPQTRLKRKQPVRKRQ
inactive: [1] -0.027 | [2] 0.099 | [3] 0.048 | [4] 0.202 | [5] 0.049

EXOC4 (UniProt Q96A65)
Sequence of UniProt Q96A65 (Q96A65 whole entry, looked up): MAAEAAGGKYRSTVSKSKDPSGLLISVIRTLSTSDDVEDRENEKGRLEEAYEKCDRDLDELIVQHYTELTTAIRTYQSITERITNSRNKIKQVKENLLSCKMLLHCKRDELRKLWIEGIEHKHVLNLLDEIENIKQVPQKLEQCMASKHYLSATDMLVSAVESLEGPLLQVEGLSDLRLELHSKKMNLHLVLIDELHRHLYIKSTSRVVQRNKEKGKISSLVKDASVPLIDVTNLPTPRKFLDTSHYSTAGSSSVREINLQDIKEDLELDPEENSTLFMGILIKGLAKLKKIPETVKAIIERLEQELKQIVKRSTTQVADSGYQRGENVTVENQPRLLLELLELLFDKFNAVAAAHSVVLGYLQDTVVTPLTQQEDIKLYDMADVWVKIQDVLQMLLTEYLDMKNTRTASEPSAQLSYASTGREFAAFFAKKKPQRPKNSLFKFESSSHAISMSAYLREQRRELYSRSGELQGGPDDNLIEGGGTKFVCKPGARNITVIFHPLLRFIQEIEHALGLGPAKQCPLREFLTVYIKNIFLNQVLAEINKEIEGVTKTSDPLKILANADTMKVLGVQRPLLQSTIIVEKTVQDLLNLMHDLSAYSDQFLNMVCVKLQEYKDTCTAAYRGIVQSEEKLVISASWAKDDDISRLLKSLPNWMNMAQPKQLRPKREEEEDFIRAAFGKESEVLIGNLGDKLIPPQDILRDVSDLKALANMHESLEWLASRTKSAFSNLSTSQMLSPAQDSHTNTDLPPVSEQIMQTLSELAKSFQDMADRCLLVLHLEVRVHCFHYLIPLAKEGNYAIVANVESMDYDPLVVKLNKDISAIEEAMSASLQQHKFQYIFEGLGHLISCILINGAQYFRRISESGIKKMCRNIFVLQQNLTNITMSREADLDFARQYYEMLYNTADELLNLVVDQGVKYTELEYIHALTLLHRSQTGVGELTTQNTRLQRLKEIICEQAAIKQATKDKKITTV
inactive: [1] -0.05 | [2] 0.052 | [3] 0.015 | [4] 0.081 | [5] -0.049

EDC4 (UniProt Q6P2E9)
Sequence of UniProt Q6P2E9 (Q6P2E9 whole entry, looked up): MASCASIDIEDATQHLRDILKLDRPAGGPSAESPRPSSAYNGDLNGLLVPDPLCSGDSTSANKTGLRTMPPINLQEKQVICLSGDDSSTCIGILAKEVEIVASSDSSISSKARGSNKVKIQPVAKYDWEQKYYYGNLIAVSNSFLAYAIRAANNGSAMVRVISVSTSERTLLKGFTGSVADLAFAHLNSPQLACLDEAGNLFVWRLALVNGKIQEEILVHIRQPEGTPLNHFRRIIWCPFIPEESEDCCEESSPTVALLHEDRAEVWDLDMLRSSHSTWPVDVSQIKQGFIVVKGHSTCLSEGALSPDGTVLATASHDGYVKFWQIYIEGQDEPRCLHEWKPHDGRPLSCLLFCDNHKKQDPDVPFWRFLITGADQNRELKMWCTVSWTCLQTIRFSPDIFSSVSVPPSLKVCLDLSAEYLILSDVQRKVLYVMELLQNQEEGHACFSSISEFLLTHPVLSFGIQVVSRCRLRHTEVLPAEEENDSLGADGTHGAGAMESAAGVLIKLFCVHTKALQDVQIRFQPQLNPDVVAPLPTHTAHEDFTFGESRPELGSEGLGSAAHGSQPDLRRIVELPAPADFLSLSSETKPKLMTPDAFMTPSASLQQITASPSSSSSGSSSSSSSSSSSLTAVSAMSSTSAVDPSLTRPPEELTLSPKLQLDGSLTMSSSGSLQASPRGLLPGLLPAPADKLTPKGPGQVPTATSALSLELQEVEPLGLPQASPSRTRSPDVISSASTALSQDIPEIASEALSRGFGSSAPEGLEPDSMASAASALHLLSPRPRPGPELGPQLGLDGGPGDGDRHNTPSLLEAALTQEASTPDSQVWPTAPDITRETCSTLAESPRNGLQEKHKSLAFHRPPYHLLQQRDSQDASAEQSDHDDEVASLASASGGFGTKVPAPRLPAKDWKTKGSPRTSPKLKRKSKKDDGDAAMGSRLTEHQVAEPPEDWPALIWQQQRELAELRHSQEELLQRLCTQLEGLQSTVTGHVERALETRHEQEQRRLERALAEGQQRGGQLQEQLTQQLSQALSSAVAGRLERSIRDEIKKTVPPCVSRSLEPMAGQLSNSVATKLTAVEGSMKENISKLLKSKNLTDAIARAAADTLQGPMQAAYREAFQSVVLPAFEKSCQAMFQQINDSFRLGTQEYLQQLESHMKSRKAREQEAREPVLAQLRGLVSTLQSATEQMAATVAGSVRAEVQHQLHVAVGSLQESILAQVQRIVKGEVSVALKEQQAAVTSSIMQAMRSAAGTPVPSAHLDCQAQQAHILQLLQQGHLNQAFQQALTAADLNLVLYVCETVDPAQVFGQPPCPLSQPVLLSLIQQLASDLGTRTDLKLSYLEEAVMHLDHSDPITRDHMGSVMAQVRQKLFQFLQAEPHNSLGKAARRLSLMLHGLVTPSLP
inactive: [1] 0.02 | [2] -0.004 | [3] 0.075 | [4] 0.023 | [5] 0.024

From the supplement of paper PMC10849652
